Source: PubChem BioAssay AID493169 (National Center for Advancing Translational Sciences (NCATS), 2011)
Records with an inconclusive call do not appear. A call without a number means that no potency is given here. Active and inactive are the calls of the source. The call rests on the fitted dose curve; in most records, active means well fitted inhibition curve with a large enough effect; inconclusive means small, poorly fitted or top-dose-only effect; inactive means flat fitted curve, though single readings scatter.

Assay: CHOP2 Reporter Counterscreen Assay for Inhibitors of Ubiquitin-specific Protease USP2a;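 further: activated enterokinase alone at 50 pM in a cell-free format rather than USP2a or CHOP2; nearly all actives have a fitted effect of over 55% in size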
Outline: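 Fluorescence (485/531 nm) read 10 min after adding 25nM reporter substrate to 50 pM activated EK preincubated 30 min RT with compound; Tris pH 8.0/CaCl2/CHAPS buffer. Data normalized to buffer-alone inhibition; concentration-response curves fitted.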
Potency means the concentration at half of the fitted maximal effect.

| Structure (SMILES) | Potency |
| --- | --- |
| CCC(C(=O)NCc1ccccc1OC)n1nc(C)n2c(cc3occc32)c1=O (configuration not stated) | inactive |
| Cc1cc(N2CCC(C(=O)NC3CC3)CC2)nc(-c2ccccc2)n1 | inactive |
| CCOC(=O)Nc1nnc(CCc2ccccc2)s1 | inactive |
| CCCCCCCCCCCCCCCCn1cc[n+](C)c1 | 10 µM (active) |
| CC(C)(C)[C@H]1COC(=O)[C@@H](Cc2ccc(F)cc2)C/C=C\C[C@@H](CC(=O)N[C@H](CO)Cc2ccccc2)C(=O)N1 | inactive |
| C#CCOCCOCCOCCNc1nc(N2CCN(C(=O)CCCCCCCCCCNC(=O)Cn3cc(CCCCCN)nn3)CC2)nc(N2CCN(C(=O)CCCCCCCCCCNC(=O)[C@H](CO)n3cc(CCCCCN)nn3)CC2)n1 | 11.2 µM (active) |
| C/C(=N/NC(=O)c1cc2ccccc2cc1O)C1C(=O)c2ccccc2C1=O | inactive |
| O=C(Nc1cnn(Cc2ccccc2)c1)c1nc2ncccn2n1 | inactive |
| O=C(Nc1ccccc1)c1cc(Cl)nc2ccccc12 | inactive |
| NS(=O)(=O)c1ccc(N=Nc2c(O)c(C(=O)O)cc3ccccc23)cc1 | 11.2 µM (active) |
| FC(F)(F)c1cnc2c(c1)Nc1ccccc1S2 | inactive |
| COc1ccc(-n2c(=S)[nH]c3cc(C(=O)NCc4ccc(F)cc4)ccc3c2=O)c(OC)c1 | inactive |
| O=C1/C(=C/C=C/c2ccco2)SC(=S)N1c1ccc(O)cc1 | 2.82 µM (active) |
| CN(c1ccccc1)S(=O)(=O)c1ccc(Cl)c(C(=O)NCCc2c[nH]c3ccccc23)c1 | inactive |
| CCN(CC)CCNc1nc(-c2ccccc2)c2c(c1C#N)CC(C)(C)OC2 | inactive |
| COc1ccc(NC(=O)CSc2nnc(-c3ccccc3Cl)n2Cc2ccco2)c(OC)c1 | inactive |
| O=C(CCCN1C(=O)/C(=C\c2ccco2)SC1=S)Nc1ccc(O)cc1C(=O)O | 12.6 µM (active) |
| COc1ccc(/C=C2\SC(=S)N(NS(=O)(=O)c3ccc(C)cc3)C2=O)c(OC)c1 | inactive |
| COc1ccc(S(=O)(=O)N2CCCCC2)cc1NC(=O)Cc1c[nH]c2ccccc12 | inactive |
| O=C1NC[C@@H](c2ccccc2)OC(=O)[C@@H](Cc2ccc(F)cc2)CC/C=C/C[C@@H]1CC(=O)N(CCO)Cc1ccccc1 | inactive |
| CCCc1cc(=O)oc2cc(C)c(CN3CCCC3)c(O)c12 | inactive |

| Structure (SMILES) | Potency |
| --- | --- |
| C=C(C)COc1ccc(-c2[nH]ncc2Oc2ccccc2OCC)c(O)c1 | inactive |
| CCn1c(COc2ccc(C)cc2)nnc1SCC(=O)Nc1ccc2c(c1)OCCO2 | inactive |
| C[C@H](CO)N1C[C@H](C)[C@@H](CN(C)S(=O)(=O)c2cccs2)Oc2c(NC(=O)Nc3ccc4c(c3)OCO4)cccc2C1=O | inactive |
| CC(C)OCCCNC(=O)c1c(N)n(/N=C/c2ccccn2)c2nc3ccccc3nc12 | inactive |
| Cc1n[nH]c(C)c1S(=O)(=O)N1CCCC(C(=O)NC2CCCc3ccccc32)C1 (configuration not stated) | inactive |
| O=C(c1ccccc1)N1CCN(C(=O)N2CCCCC2)CC1 | inactive |
| CC(C)n1c(/C=C/[C@H](O)C[C@H](O)CC(=O)O)c(-c2ccc(F)cc2)c2ccccc21 | inactive |
| CC(/C=N/NC(=O)c1cc(-c2cccs2)[nH]n1)=C\c1ccccc1 | inactive |
| COc1ccccc1N1C(=O)CC(N2CCc3ccccc32)C1=O (configuration not stated) | inactive |
| CCOC(=O)c1[nH]c2ccc(OC)cc2c1NC(=O)CCN1CCCC(C)C1 (configuration not stated) | inactive |
| NS(=O)(=O)c1ccc(NC(=O)/C=C/c2cn(-c3ccccc3)nc2-c2cccc(Cl)c2)cc1 | inactive |
| O=C(O)CCn1c(C2CCCCC2)nc2ccccc21 | inactive |
| Cc1cc(C)n2cc(CSc3nnnn3-c3ccccc3C)nc2n1 | inactive |
| COc1ccc(OCC(=O)NCCNC(=O)c2cccnc2)cc1 | inactive |
| CCOC(=O)N1CCN(C(=O)CN(c2cccc(C)c2)S(=O)(=O)c2ccccc2)CC1 | inactive |
| CCCCCCCC/C=C\CCCCCCCC(=O)NCCc1ccc(O)c(O)c1 | inactive |
| CC(=O)Nc1ccc(Nc2cc(C)nc(Nc3ccc(NC(C)=O)cc3)n2)cc1 | inactive |
| O=C(C[n+]1ccc(-c2cc(C(=O)Nc3cccc(C(F)(F)F)c3)c3ccccc3n2)cc1)c1cccc([N+](=O)[O-])c1 | inactive |
| O=C(Nc1ccc2nc(-c3ccco3)c(-c3ccco3)nc2c1)N1CCN(c2ccccn2)CC1 | 2.82 µM (active) |
| COc1ccc(NC(=O)CSc2nc(O)cc(=O)n2-c2ccc(OC)cc2)cc1 | inactive |
| CCN(Cc1ccncc1)C(=O)c1cccs1 | inactive |
